In PubChem BioAssay (NCATS):
Inconclusive results are not listed. A call without a number means that no potency is given here. Values without a mark were called inactive. Active and inactive are the calls of the source. The call rests on the fitted dose curve; in most records, active means well fitted curve in the direction sought with a large enough effect; inconclusive means small, poorly fitted or top-dose-only effect, or another doubt; inactive means no such curve, though single readings can be large; an effect the other way counts as inactive or inconclusive.

Key:
[1] = molecular target: Rap guanine nucleotide exchange factor 3 (Homo sapiens) (UniProt O95398); assay: Confirmatory qHTS for antagonist of cAMP-regulated guanine nucleotide exchange factor 3 (EPAC1) (AID 1645880); further: nearly all actives have a fitted effect of over 55% in size; further: potency means the concentration at half of the fitted maximal effect
Sequence of Rap guanine nucleotide exchange factor 3 (Homo sapiens) (O95398 whole entry, looked up): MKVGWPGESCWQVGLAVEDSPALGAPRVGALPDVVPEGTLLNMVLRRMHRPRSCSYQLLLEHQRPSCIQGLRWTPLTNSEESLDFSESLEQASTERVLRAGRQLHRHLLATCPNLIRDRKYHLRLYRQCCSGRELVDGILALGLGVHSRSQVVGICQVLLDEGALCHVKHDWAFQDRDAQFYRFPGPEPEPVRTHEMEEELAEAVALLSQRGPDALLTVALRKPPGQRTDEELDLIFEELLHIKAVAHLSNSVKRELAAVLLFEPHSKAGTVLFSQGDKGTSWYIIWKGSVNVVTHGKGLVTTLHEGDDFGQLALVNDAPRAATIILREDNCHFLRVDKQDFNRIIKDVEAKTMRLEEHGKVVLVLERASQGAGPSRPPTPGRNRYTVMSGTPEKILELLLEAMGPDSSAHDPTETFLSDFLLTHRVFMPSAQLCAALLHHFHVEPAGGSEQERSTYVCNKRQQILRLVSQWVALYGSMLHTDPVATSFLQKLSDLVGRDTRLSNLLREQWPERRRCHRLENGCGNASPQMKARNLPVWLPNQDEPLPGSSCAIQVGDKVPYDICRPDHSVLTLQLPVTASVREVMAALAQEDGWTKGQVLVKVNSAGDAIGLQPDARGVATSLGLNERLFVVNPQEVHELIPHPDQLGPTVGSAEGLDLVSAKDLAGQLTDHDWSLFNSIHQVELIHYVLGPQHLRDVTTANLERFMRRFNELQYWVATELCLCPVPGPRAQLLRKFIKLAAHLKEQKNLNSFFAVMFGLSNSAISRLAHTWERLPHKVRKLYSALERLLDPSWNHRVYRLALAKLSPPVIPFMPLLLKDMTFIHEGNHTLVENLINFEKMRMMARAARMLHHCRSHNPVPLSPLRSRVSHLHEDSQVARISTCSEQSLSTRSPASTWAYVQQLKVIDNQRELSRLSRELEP
Outline: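 Released BODIPY-GDP fluoresces less than Rap1-bound BODIPY-GDP; the signal is followed at 480/540 nm at 5-min intervals over 30 min, after 5 min at room temperature. Reactions contain 100 nM EPAC1, 250 nM RAP1B-BODIPY-GDP and 50 uM GDP; results are normalized to ATA and DMSO.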

[2] = molecular target: Rap guanine nucleotide exchange factor 3 (Homo sapiens) (UniProt O95398); assay: Confirmatory qHTS for agonist of cAMP-regulated guanine nucleotide exchange factor 3 (EPAC1) (AID 1645881); further: nearly all actives have a fitted effect of over 75% in size; further: potency means the concentration at half of the fitted maximal effect;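 on activation: EPAC1 catalysed release of BODIPY-GDP from Rap1B seen as fluorescence loss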
[3] = molecular target: Rap guanine nucleotide exchange factor 4 (Homo sapiens) (UniProt Q8WZA2); assay: Confirmatory qHTS for agonist of cAMP-regulated guanine nucleotide exchange factor 4 (EPAC2) (AID 1645884);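 further: nucleotide exchange releases bodipy-GDP from Rap1 and this lowers its fluorescence; nearly all actives have a fitted effect of over 65% in size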; further: potency means the concentration at half of the fitted maximal effect
Sequence of Rap guanine nucleotide exchange factor 4 (Homo sapiens) (Q8WZA2 whole entry, looked up): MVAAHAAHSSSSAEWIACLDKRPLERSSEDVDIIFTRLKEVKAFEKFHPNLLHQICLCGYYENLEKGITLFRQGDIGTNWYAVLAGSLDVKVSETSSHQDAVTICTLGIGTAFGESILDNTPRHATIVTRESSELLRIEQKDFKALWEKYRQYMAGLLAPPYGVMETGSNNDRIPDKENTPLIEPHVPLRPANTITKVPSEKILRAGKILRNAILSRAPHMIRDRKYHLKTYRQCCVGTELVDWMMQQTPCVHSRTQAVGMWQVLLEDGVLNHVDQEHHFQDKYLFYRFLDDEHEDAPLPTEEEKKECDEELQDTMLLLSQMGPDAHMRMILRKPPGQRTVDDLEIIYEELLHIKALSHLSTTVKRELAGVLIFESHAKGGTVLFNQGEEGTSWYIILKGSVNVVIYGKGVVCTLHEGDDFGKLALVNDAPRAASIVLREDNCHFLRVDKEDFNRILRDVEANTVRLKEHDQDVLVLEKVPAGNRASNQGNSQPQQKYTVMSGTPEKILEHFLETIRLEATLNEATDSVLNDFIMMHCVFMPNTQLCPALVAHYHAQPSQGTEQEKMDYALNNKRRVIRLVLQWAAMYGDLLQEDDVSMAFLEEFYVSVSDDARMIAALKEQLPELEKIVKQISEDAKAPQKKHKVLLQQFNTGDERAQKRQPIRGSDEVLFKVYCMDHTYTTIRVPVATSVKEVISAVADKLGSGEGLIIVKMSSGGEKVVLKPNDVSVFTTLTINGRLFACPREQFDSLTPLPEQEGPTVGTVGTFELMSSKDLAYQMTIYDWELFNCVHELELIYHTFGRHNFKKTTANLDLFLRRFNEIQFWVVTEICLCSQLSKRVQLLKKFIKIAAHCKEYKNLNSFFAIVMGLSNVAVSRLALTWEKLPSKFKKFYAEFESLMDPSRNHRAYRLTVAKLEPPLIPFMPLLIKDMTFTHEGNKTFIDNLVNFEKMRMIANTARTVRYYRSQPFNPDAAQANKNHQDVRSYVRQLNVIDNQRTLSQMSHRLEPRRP

[4] = molecular target: Rap guanine nucleotide exchange factor 4 (Homo sapiens) (UniProt Q8WZA2); assay: Confirmatory qHTS for antagonist of cAMP-regulated guanine nucleotide exchange factor 4 (EPAC2) (AID 1645885); further: nearly all actives have a fitted effect of over 25% in size; further: potency means the concentration at half of the fitted maximal effect
[5] = molecular target: Rap guanine nucleotide exchange factor 3 (Homo sapiens) (UniProt O95398); assay: Counterscreen qHTS for antagonist of cAMP-regulated guanine nucleotide exchange factor 3 (EPAC1) (AID 1645888)
Outline: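 Measured: fluorescence of BODIPY-GDP bound to Rap1B, which falls as exchange proceeds. Conditions include 50 uM competing GDP, 5 and 30 min reads, and a later cAMP challenge for antagonist detection.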

Cc1ccccc1NC1=C/C(=N\S(=O)(=O)c2ccc(C(=O)O)cc2)c2ccccc2C1=O
Potency [1]: 14.1 µM (active)
Potency [2]: inactive
activation [3]: 1.42% [at 17.1 µM, percent relative to cAMP agonist control]
Potency [4]: inactive
activity change, negative = inhibition [5]: -15% [at 30.8 µM]

CCOC(=O)c1ccc(N2C(=O)c3n[nH]c(-c4ccco4)c3C2c2ccccc2OC)cc1 (stereo not given)
Potency [1]: 75.7 µM (active)
Potency [2]: inactive
Potency [3]: inactive
Potency [4]: inactive
Potency [5]: inactive

COc1cccc(OC)c1OC(=O)/C=C/c1ccc(C)o1
Potency [1]: inactive
Potency [2]: inactive
activation [3]: -0.917% [at 17.1 µM, percent relative to cAMP agonist control]
Potency [4]: inactive
activity change, negative = inhibition [5]: -18.3% [at 30.8 µM]

CSC1=NC2(CCN(C(=O)NC3CCCCC3)CC2)N=C1c1ccc(C)cc1
Potency [1]: inactive
Potency [2]: inactive
Potency [3]: inactive
Potency [4]: inactive
Potency [5]: inactive

CCOc1ccc(C2=CC(c3cccc(Br)c3)n3c(nc4ccccc43)N2)cc1Cl (stereo not given)
Potency [1]: inactive
Potency [2]: inactive
Potency [3]: inactive
Potency [4]: inactive
Potency [5]: inactive

CCOc1cc(CNc2ccc(O)cc2)cc(Br)c1OCc1ccccc1
Potency [1]: 75.7 µM (active)
Potency [2]: inactive
Potency [3]: inactive
outcome [4]: inactive [at 12.7 µM]
Potency [5]: inactive

COc1ccc(OC)c(N=Cc2c(O)c3ccccc3oc2=O)c1
Potency [1]: inactive
Potency [2]: 112 µM (active)
Potency [3]: 89.1 µM (active)
Potency [4]: inactive
Potency [5]: inactive

Cc1c(C(=O)OCC(=O)N2CCCC2=O)oc2ccccc12
Potency [1]: inactive
Potency [2]: inactive
Potency [3]: inactive
Potency [4]: inactive
Potency [5]: inactive

O=C(CCSc1nc2ccccc2o1)N1CCOCC1
Potency [1]: inactive
Potency [2]: inactive
activation [3]: 0.888% [at 17.1 µM, percent relative to cAMP agonist control]
Potency [4]: inactive
activity change, negative = inhibition [5]: -23.1% [at 30.8 µM]

OC1(c2ccccc2)CC(c2ccccc2)c2ccccc2O1 (stereo not given)
Potency [1]: inactive
Potency [2]: inactive
activation [3]: 1.28% [at 17.1 µM, percent relative to cAMP agonist control]
Potency [4]: inactive
activity change, negative = inhibition [5]: -2.96% [at 30.8 µM]

CC1Cc2nc(SCC(=O)OCc3ccccc3)n(C)c(=O)c2S1 (stereo not given)
Potency [1]: inactive
Potency [2]: inactive
activation [3]: 3.71% [at 17.1 µM, percent relative to cAMP agonist control]
Potency [4]: inactive
activity change, negative = inhibition [5]: 9.81% [at 30.8 µM]

COc1ccc(OC)c(/C=C2\SC(=S)N(NS(=O)(=O)c3ccc(C)cc3)C2=O)c1
Potency [1]: 30.1 µM (active)
Potency [2]: inactive
Potency [3]: inactive
Potency [4]: 47.8 µM (active)
Potency [5]: inactive

O=C(CCN1C(=O)/C(=C/c2cccs2)SC1=S)Nc1ccc(C(=O)O)c(O)c1
Potency [1]: 79.4 µM (active)
Potency [2]: inactive
activation [3]: 0.91% [at 17.1 µM, percent relative to cAMP agonist control]
Potency [4]: inactive
activity change, negative = inhibition [5]: 19.6% [at 30.8 µM]

COc1ccc(C2=Cc3ccccc3C(CC(=O)C3CC3)N2c2ccc(C#CCCO)cc2)cc1 (stereo not given)
Potency [1]: inactive
Potency [2]: inactive
activation [3]: 14.6% [at 17.1 µM, percent relative to cAMP agonist control]
Potency [4]: inactive
activity change, negative = inhibition [5]: -1.57% [at 30.8 µM]

COc1cc2c(-c3ccc4c(c3)OCO4)c(-c3ccsc3)oc(=O)c2cc1OC
Potency [1]: inactive
Potency [2]: inactive
activation [3]: 13.2% [at 17.1 µM, percent relative to cAMP agonist control]
Potency [4]: inactive
activity change, negative = inhibition [5]: 10.4% [at 30.8 µM]

COc1ccc(-n2nnnc2SCC(=O)c2ccc(O)c(O)c2)cc1
Potency [1]: 9.53 µM (active)
Potency [2]: inactive
Potency [3]: inactive
Potency [4]: inactive
Potency [5]: inactive

Cc1ccc(NC(=O)C2CCCN2S(=O)(=O)c2cccc3nsnc23)c(Br)c1 (stereo not given)
Potency [1]: inactive
Potency [2]: inactive
Potency [3]: inactive
outcome [4]: inactive [at 12.7 µM]
Potency [5]: inactive

COc1ccc(OC)c(NC(=O)CN(C)CCOc2ccc(Br)cc2)c1
Potency [1]: inactive
Potency [2]: inactive
Potency [3]: inactive
Potency [4]: inactive
Potency [5]: inactive

CCn1nc([N+](=O)[O-])c(C(C#N)c2nc3cc(C(F)(F)F)ccc3s2)c(Cl)c1=O (stereo not given)
Potency [1]: 12.6 µM (active)
Potency [2]: inactive
activation [3]: 12.4% [at 17.1 µM, percent relative to cAMP agonist control]
Potency [4]: inactive
activity change, negative = inhibition [5]: -19.4% [at 30.8 µM]

CC1(C(=O)Nc2ccc(Cl)cc2)Cc2c(-c3cccc(C(N)=O)c3)ccnc2O1 (stereo not given)
Potency [1]: inactive
Potency [2]: inactive
activation [3]: 9.22% [at 17.1 µM, percent relative to cAMP agonist control]
Potency [4]: inactive
activity change, negative = inhibition [5]: 3.15% [at 30.8 µM]

N#CC1(NC(=O)COC(=O)c2nc(Cl)c(Cl)c(N)c2Cl)CCCCC1
Potency [1]: inactive
Potency [2]: inactive
Potency [3]: inactive
Potency [4]: inactive
Potency [5]: inactive

CN(CCC#N)C(=O)COC(=O)c1c2c(nc3ccccc13)/C(=C/c1ccco1)CC2
Potency [1]: 3.55 µM (active)
Potency [2]: inactive
activation [3]: -0.614% [at 17.1 µM, percent relative to cAMP agonist control]
Potency [4]: inactive
activity change, negative = inhibition [5]: -6.16% [at 30.8 µM]

COc1ccc(OC)c(Nc2nc3ccccc3nc2-n2nc(C)cc2C)c1
Potency [1]: inactive
Potency [2]: inactive
Potency [3]: inactive
Potency [4]: inactive
Potency [5]: inactive

Cc1ccc(NC(=O)c2ccc(CN3CC(=O)N4CCCCC4C3=O)cc2)c(C)c1 (stereo not given)
Potency [1]: inactive
Potency [2]: inactive
Potency [3]: inactive
Potency [4]: inactive
Potency [5]: inactive

CCCC(=O)O[C@@H]1C[C@@H](C)N(C(=O)c2ccccc2)c2ccc(C)cc21
Potency [1]: inactive
Potency [2]: inactive
Potency [3]: inactive
Potency [4]: inactive
Potency [5]: inactive

O=C1NC(=O)C2(CCC(C(=O)O)C2)N1 (stereo not given)
Potency [1]: inactive
Potency [2]: inactive
activation [3]: 11.7% [at 17.1 µM, percent relative to cAMP agonist control]
Potency [4]: inactive
activity change, negative = inhibition [5]: 14.4% [at 30.8 µM]

CC1=Nc2ccccc2/C1=C/c1sc(=S)n(-c2cccc(C(=O)O)c2)c1O
Potency [1]: 44.7 µM (active)
Potency [2]: inactive
activation [3]: 2.42% [at 17.1 µM, percent relative to cAMP agonist control]
Potency [4]: inactive
activity change, negative = inhibition [5]: 11.8% [at 30.8 µM]

CO/N=C/c1ccc(Sc2ccccc2)c([N+](=O)[O-])c1
Potency [1]: inactive
Potency [2]: inactive
activation [3]: 6.03% [at 17.1 µM, percent relative to cAMP agonist control]
Potency [4]: inactive
activity change, negative = inhibition [5]: -14.9% [at 30.8 µM]

CC(C)OP(=O)(c1ccc(N(C)C)cc1)C(Nc1ccccc1)c1ccccc1 (stereo not given)
Potency [1]: inactive
Potency [2]: inactive
Potency [3]: inactive
Potency [4]: inactive
Potency [5]: inactive

COc1ccc(-c2cc(C(F)F)n3ncc(C(=O)N4CCc5ccccc54)c3n2)cc1
Potency [1]: inactive
Potency [2]: inactive
Potency [3]: inactive
Potency [4]: inactive
Potency [5]: inactive

CCc1nn2c(-c3ccccc3OC)ccnc2c1-c1ccccc1
Potency [1]: inactive
Potency [2]: inactive
Potency [3]: inactive
outcome [4]: inactive [at 12.7 µM]
Potency [5]: inactive

Fc1ccc(-c2noc3ncnc(N4CCN(c5ccccc5)CC4)c23)cc1
Potency [1]: inactive
Potency [2]: inactive
Potency [3]: inactive
Potency [4]: inactive
Potency [5]: inactive

COC(=O)c1cc(NC(=O)CC2C(=O)OCCN2Cc2ccccc2)cc(C(=O)OC)c1 (stereo not given)
Potency [1]: inactive
Potency [2]: inactive
Potency [3]: inactive
Potency [4]: inactive
Potency [5]: inactive

CCOc1ccc(/C(C)=N/NC(=O)C(OC)c2ccccc2)cc1 (stereo not given)
Potency [1]: inactive
Potency [2]: inactive
Potency [3]: inactive
Potency [4]: inactive
Potency [5]: inactive

O=C(c1ccc([N+](=O)[O-])o1)N1CCN(c2nc3c(Cl)cccc3s2)CC1
Potency [1]: inactive
Potency [2]: inactive
Potency [3]: inactive
Potency [4]: inactive
Potency [5]: inactive

CCOc1ccc(C(=O)NCC(=O)NCC(c2ccco2)N2CCCCC2)cc1OCC (stereo not given)
Potency [1]: inactive
Potency [2]: inactive
activation [3]: -0.0767% [at 17.1 µM, percent relative to cAMP agonist control]
Potency [4]: inactive
activity change, negative = inhibition [5]: -4.11% [at 30.8 µM]

CCC(C(=O)OCC(=O)Nc1cc(C)ccc1OC)c1ccccc1 (stereo not given)
Potency [1]: inactive
Potency [2]: inactive
activation [3]: 3.82% [at 17.1 µM, percent relative to cAMP agonist control]
Potency [4]: inactive
activity change, negative = inhibition [5]: -13% [at 30.8 µM]

Cc1ccc2nc3sc(C(=O)N4CCCc5ccccc54)c(N)c3cc2c1
Potency [1]: inactive
Potency [2]: inactive
activation [3]: 4.98% [at 17.1 µM, percent relative to cAMP agonist control]
Potency [4]: inactive
activity change, negative = inhibition [5]: -0.0356% [at 30.8 µM]

CCc1ccccc1Oc1nc(NC(C)C)nc2ccsc12
Potency [1]: inactive
Potency [2]: inactive
activation [3]: 7.29% [at 17.1 µM, percent relative to cAMP agonist control]
Potency [4]: inactive
activity change, negative = inhibition [5]: -29.4% [at 30.8 µM]

Cc1ccc(C(=O)Nc2ccc(N3CCOCC3)c3nonc23)cc1[N+](=O)[O-]
Potency [1]: 47.8 µM (active)
Potency [2]: inactive
Potency [3]: inactive
Potency [4]: inactive
Potency [5]: inactive

Cc1cccnc1NC(=O)c1ccc(S(=O)(=O)N2CC(C)OC(C)C2)cc1 (stereo not given)
Potency [1]: inactive
Potency [2]: inactive
Potency [3]: inactive
Potency [4]: inactive
Potency [5]: inactive

Nc1ncnc2c1ncn2[C@@H]1O[C@H](C(=O)N[C@H]2c3ccccc3C[C@H]2OC=O)[C@@H](O)[C@H]1O
Potency [1]: inactive
Potency [2]: inactive
Potency [3]: inactive
Potency [4]: inactive
Potency [5]: inactive

CCc1nnc(NS(=O)(=O)c2ccc(Nc3ccc([N+](=O)[O-])c4nonc34)cc2)s1
Potency [1]: 42.6 µM (active)
Potency [2]: inactive
Potency [3]: inactive
Potency [4]: inactive
Potency [5]: inactive

CC1(C(=O)NS(=O)(=O)c2cccs2)CCN1C(=O)C1(c2ccc(Cl)cc2)CCC1 (stereo not given)
Potency [1]: 15.8 µM (active)
Potency [2]: inactive
activation [3]: 1.54% [at 17.1 µM, percent relative to cAMP agonist control]
Potency [4]: inactive
activity change, negative = inhibition [5]: -14.6% [at 30.8 µM]
